Entries with a potency or affinity are not part of this list. A number with no mark means an inactive call. Active and inactive are the calls of the source. No rule for the calls is given here.
Key:
[1] = HepG2 cell cytotoxicity, dose response, cytotoxicity control, plate reader, cherry-pick, antagonist series (AID 743416);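 also: 0% = neutral control wells and -100% = positive control wells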
[2] = target: Melanocortin receptor 4 (Homo sapiens) (UniProt P32245); assay: MC4R antagonists, dose response, counter-screen for LGR2 antagonist project, cell-based, plate reader, cherry pick (AID 743444)
[3] = A549 cell cytotoxicity, dose response, cytotoxicity control, plate reader, cherry-pick, antagonist series (AID 743412);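 also: 0% = neutral control wells and -100% = positive control wells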
[4] = A2780 ovarian cancer cell cytotoxicity, dose response, cytotoxicity control, plate reader, dry powder samples (AID 743046);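 also: 0% = neutral control wells and -100% = cytotoxic reference compound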
[5] = cytotoxicity in OVCAR8 ovarian cancer cells, dose response, PAX8 project, cell-based, plate reader, dry powder samples (AID 743197)

Q: Which outcome [1] does the source give for COc1cc2c(cc1OC)CN(c1ccc([N+](=O)[O-])c(C(F)(F)F)c1)CC2 here?
A: inactive

Q: And the outcome [2]?
A: inactive

Q: With Clc1cccc(N2Cc3cc(-c4ccccc4)ccc3-n3nncc3C2)c1 as the molecule, how does the outcome [3] read?
A: inactive

Q: What about the outcome [1] of the same molecule?
A: inactive

Q: What does the source list for O=C(O)c1nn(Cc2ccc(Cl)cc2Cl)c2ccccc12?
A: outcome [3]: inactive; outcome [1]: inactive; outcome [2]: inactive

Q: With Cc1ccc(OC(=O)N(C)C[C@@H]2OCc3ccccc3-c3c(n(C)c4ccccc34)C(=O)N([C@@H](C)CO)C[C@H]2C)cc1 as the molecule, how does the activity change, negative = cytotoxicity [4] read?
A: -16.8% [at 8 µM]

Q: Which outcome [3] does the source give for O=Cc1cn(Cc2cccc([N+](=O)[O-])c2)c2ccccc12 here?
A: inactive

Q: With COc1cccc(-c2nc3ccc(N4CCN(C)CC4)cc3[nH]2)c1 as the molecule, how does the outcome [1] read?
A: inactive

Q: Which results are given for CNC(=O)Oc1cccc(-c2cn3cc(Cl)ccc3n2)c1?
A: outcome [3]: inactive; outcome [1]: inactive

Q: For O=c1[nH]c2ccccc2n1C1CCN(C(c2ccccc2OC(F)(F)F)c2nnnn2Cc2ccccc2)CC1 (centres undefined), which outcome [1] is on record?
A: inactive

Q: For O=C(Cc1ccccn1)N1CCCCN2[C@@H](CO)[C@@H](c3ccc(-c4ccccc4F)cc3)[C@@H]2C1, which outcome [4] is on record?
A: inactive

Q: What about the outcome [5] of the same molecule?
A: inactive

Q: For COC(=O)c1ccc(NC(=O)CSc2nc3ccc(N4C(=O)C5C6C=CC(C6)C5C4=O)cc3s2)cc1 (centres undefined), which outcome [3] is on record?
A: inactive

Q: With COc1ccc(-c2ccc([C@@H]3[C@@H](CO)N4CCCCN(C(=O)Cc5ccccc5)C[C@H]34)cc2)cc1 as the molecule, how does the outcome [4] read?
A: inactive

Q: And the outcome [5]?
A: inactive

Q: Which outcome [5] does the source give for O=C(Cc1cccnc1)N1CCCCN2[C@H](C1)[C@H](c1ccc(C#CC3CCCC3)cc1)[C@@H]2CO here?
A: inactive

Q: For O=c1c2ccccc2nc(/C=C/c2ccc([N+](=O)[O-])o2)n1-c1ccc(O)cc1, which outcome [2] is on record?
A: inactive

Q: Which outcome [1] does the source give for CC(C)(C)n1cc(C(=O)c2ccc3ccccc3c2O)cn1 here?
A: inactive

Q: Which outcome [4] does the source give for O=C(Cc1ccncc1)N1CCCCN2[C@H](C1)[C@H](c1ccc(C#Cc3ccccc3F)cc1)[C@@H]2CO here?
A: inactive

Q: With O=C(Cc1ccccn1)N1CCCCN2[C@@H](CO)[C@@H](c3ccc(-c4ccc(F)cc4)cc3)[C@@H]2C1 as the molecule, how does the outcome [4] read?
A: inactive

Q: What about the outcome [5] of the same molecule?
A: inactive

— PubChem BioAssay
